Assay results: PubChem BioAssay (NCI)
Compounds without any hit were thinned out: in the full panel of roughly 83,000, 20% have a hit.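 Each cell line was grown in a 96-well plate and treated with one concentration of compound for 48 hours. Values below 10 were considered active.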 Unmarked numbers belong to inactive results. Activity calls are given as the source filed them.

test system: HL-60(TB) leukemia; experiment: NCI-60 one-dose screen, 48 h (100 = growth as untreated, 0 = no growth, -100 = all killed); conditions: 10 µM unless noted

| SMILES | growth |
| --- | --- |
| CCOC(=O)/C(=C/c1c(-c2ccccc2)[nH]c2ccccc12)C(=O)c1ccc(Cl)cc1 | -10.6% (active) |
| CC1(C)/C(=C\CO)C2CCC1C2 (stereo not given) | 94.1% |
| CNC(=O)c1[nH]cc(-c2ccccc2)c1-c1cc(OC)c2c(c1OC)OCO2 | 93.3% |
| Cc1cc(N2CCCCC2)nc(N2CCN(CC(=O)Nc3ccc4c(ccn4Cc4ccccc4)c3)CC2)n1 | 42.8% |
| Fc1cc(-c2cnc3nonc3n2)c(Cl)cc1Cl | -20.2% (active) |
| C[C@@H](N)c1ccc(C(=O)Nc2ccnc3[nH]ccc23)cc1 | 67.5% |
| O=C1NC(=O)C(c2cnc3ccccn23)=C1c1cn2c3c(cc(F)cc13)CN(C(=O)N1CCCCC1)CC2 | 48.1% |
| C(/C=C/c1ccccc1)=Nc1ccc(CCc2ccc(N=C/C=C/c3ccccc3)cc2)cc1 | 42.9% |
| O=C(N/N=C/c1ccccc1Cl)C(=O)Nc1cccc(C(F)(F)F)c1 | 106% |
| Nc1nc(N)c2c(ccc3nccc32)[nH]1 | 16.5% |
| COc1ccc(-c2cc(-c3ccc(OC)c(OC)c3)nc(SCCCC(=O)NO)n2)cc1 | -34.9% (active) |
| C[N+](C)(C)CN1C(=O)c2ccccc2C1=O | 96.1% |
| Cc1nc2ccccc2c(/C=C/c2ccc(Br)cc2)c1C(=O)/C=C/c1ccccc1 | 2.74% (active) |
| O=C1Nc2ccccc2C12CC(c1ccc(Cl)cc1)=NN2 (stereo not given) | 99.1% |
| OC1(c2ccccc2)c2ccccc2N(c2ccccc2)c2ccc(Cl)cc21 (stereo not given) | -22.2% (active) |
| CCCN(CCC)CC(O)COc1ccccc1C(=O)Nc1ccccc1 (stereo not given) | 17.3% |
| CN(CCCN(C)CCC1CCCCC1)CCC1CCCCC1 | 116% |
| O=[N+]([O-])c1ccccc1C(O)Cc1ccc2ccccc2n1 (stereo not given) | 107% |
| CCOC(=O)N1CCc2c(sc3nc4nc[nH]n4c(=O)c23)C1 | 103% |
| COc1ccc2cc(-c3ccnc4c(N=Nc5ccc(Cl)cc5)c(N)nn34)ccc2c1 | 98.8% |

| SMILES | growth |
| --- | --- |
| CS(=O)(=O)Nc1cc(-c2ccc3ncnc(Nc4ccc5[nH]ncc5c4)c3c2)cnc1Cl | 55.5% |
| COc1ccc(CSc2nc3cc(OC)c(OC)cc3c(=O)n2-c2ccc(OC)cc2OC)cc1 | 112% |
| N#Cc1c(-c2ccc(C(F)(F)F)cc2)c(F)c(NCCC2CCC(O)C2)n2c1nc1ccccc12 (stereo not given) | 25.1% |
| C/C(=N\Nc1ccc(Cl)cn1)c1ccccn1 | -27.4% (active) |
| CCN(CC)CCCCNc1ccc(NCCCCN(CC)CC)c2c1C(=O)c1ccccc1C2=O | 70% |
| CC[C@H](Nc1nc(C)nc(N)c1C#N)c1nc2cccc(NCc3ccc(C(=O)NO)cc3)c2c(=O)n1-c1ccccc1 | -30.5% (active) |
| CC(c1cc(Cl)ccc1O)c1cc(Cl)ccc1O | 34.1% |
| CN(C)C(=S)N(C)C | 86.6% |
| O=[N+]([O-])c1cccc(SSc2cccc([N+](=O)[O-])c2)c1 | 93.6% |
| CCOP(=O)(OCC)/C(C#N)=C/c1c(C)[nH]c2ccccc12 | 96.6% |
| COc1cc(-c2n[nH]nc2-c2ccc3c(c2)OCCO3)cc(OC)c1OC | -5.41% (active) |
| Cn1nc(-c2ccc(Cl)cc2)nc2c(=O)n(C)c(=O)nc1-2 | -43.2% (active) |
| O=C(/C=C/C12c3ccccc3C(c3ccccc31)C1C(=O)NC(=O)C12)c1cccs1 (stereo not given) | 6.95% (active) |
| CCc1ccccc1NC(=O)c1sc2nc3c(cc2c1N)C(=O)CCC3 | -10.3% (active) |
| CCOC(=O)c1cc(-c2ccc(OC)cc2)[nH]c1NNC(=O)CCOC | 90.8% |
| CC1(C)CC[C@]2(C(=O)NCC#CCN3CCOCC3)CC[C@]3(C)C(=CC[C@@H]4[C@@]5(C)Cc6c([nH]c7ccccc67)C(C)(C)[C@@H]5CC[C@]43C)[C@@H]2C1 | 62.7% |
| COc1cc2cc(NCc3ccncc3)nc(C)c2cc1OC | 103% |
| O=C(N/N=C\c1cccc([N+](=O)[O-])c1)N/N=C/c1cccc([N+](=O)[O-])c1 | 107% |
| COc1ccc(/C(=C\c2cc(OC)c(OC)c(OC)c2)C(=O)N2CCNCC2)cc1 | 98% |
| Cc1ccc(-c2nc(N3CCN(CC(=O)Nc4ccc(Cl)cc4)CC3)c3ccccc3n2)cc1 | 99.8% |
